Reference: PubChem BioAssay (NCATS)
Values joined by “and” are separate entries in the source; they are usually repeats but may differ in a detail not shown here. Identical values can stand only once. Records with an inconclusive call do not appear. Active and inactive are the calls of the source. Calls come from the whole dose curve; as a rule, active = well fitted inhibition curve with a large enough effect; inconclusive = small, poorly fitted or top-dose-only effect; inactive = flat fitted curve, though single readings scatter.

What was measured:
P93_24 = assay: qHTS profiling for inhibitors of Plasmodium falciparum proliferation (AID 504749); note: potency is the fitted concentration of half-maximal effect; conditions: P. falciparum in erythrocytes, SYBR Green DNA, 72 h; series mostly up to 28.7 µM
How it was run: (§1)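 In a 72 h erythrocytic culture (37 C, humidified, 5% CO2) at 2.5% hematocrit and 0.3% starting parasitemia, compounds were tested; SYBR Green I in detergent lysis buffer stained parasite DNA overnight.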

PAD = assay: as above; conditions: P. falciparum in erythrocytes, SYBR Green DNA, 72 h; series mostly up to 28.7 µM
How it was run: as §1

PC15 = assay: as above; conditions: P. falciparum in erythrocytes, SYBR Green DNA, 72 h; series mostly up to 28.7 µM
How it was run: as §1

PC26 = assay: as above; conditions: P. falciparum in erythrocytes, SYBR Green DNA, 72 h; series mostly up to 28.7 µM
How it was run: as §1

PC49 = assay: as above; conditions: P. falciparum in erythrocytes, SYBR Green DNA, 72 h; series mostly up to 28.7 µM
How it was run: as §1

SC27B = assay: as above; conditions: P. falciparum in erythrocytes, SYBR Green DNA, 72 h; series mostly up to 28.7 µM
How it was run: as §1

TAB113 = assay: as above; conditions: P. falciparum in erythrocytes, SYBR Green DNA, 72 h; series mostly up to 28.7 µM
How it was run: as §1

TAB165 = assay: as above; conditions: P. falciparum in erythrocytes, SYBR Green DNA, 72 h; series mostly up to 28.7 µM
How it was run: as §1

W2 = assay: as above; conditions: P. falciparum in erythrocytes, SYBR Green DNA, 72 h; series mostly up to 28.7 µM
How it was run: as §1

HEK293 = assay: Cytotoxic Profiling of Annotated Libraries Using Quantitative High-Throughput Screening (AID 1296008); conditions: Five cell lines viability, CellTiter-Glo ATP luminescence, 48-72 h; max response: active compounds read low; note: potency is the fitted concentration of half-maximal effect; for max response: % is set by controls: 0 for no effect and ±100 for the full control effect
How it was run: (§2)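 Cytotoxicity was measured as CellTiter-Glo ATP luminescence, read after 10 min at room temperature. Compound treatment of the cells lasted 48 or 72 hr at 37 degrees Celsius in a qHTS format.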

HaCat [1] = assay: as above; conditions: Five cell lines viability, CellTiter-Glo ATP luminescence, 48-72 h; max response: active compounds read low
How it was run: as §2

KB-3-1 = assay: as above; conditions: Five cell lines viability, CellTiter-Glo ATP luminescence, 48-72 h; max response: active compounds read low
How it was run: as §2

NIH3T3 = assay: as above; conditions: Five cell lines viability, CellTiter-Glo ATP luminescence, 48-72 h; max response: active compounds read low
How it was run: as §2

MCC-13 = assay: qHTS assay to identify novel small-molecules to repurpose for Merkel cell carcinoma treatment (AID 1296009); conditions: MCC and control cell lines, CellTiter-Glo viability, 72 h; series mostly up to 46 µM
How it was run: (§3)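 Cell viability measured by CellTiter-Glo following 72 hr compound treatment at 37 degree celsius, with NPC and MIPE libraries tested in 8- and 11-point concentration series.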

MCC-26 = assay: as above; conditions: MCC and control cell lines, CellTiter-Glo viability, 72 h; series mostly up to 46 µM
How it was run: as §3

P94_40 = assay: qHTS profiling for inhibitors of Plasmodium falciparum proliferation (AID 504749); note: potency is the fitted concentration of half-maximal effect; conditions: P. falciparum in erythrocytes, SYBR Green DNA, 72 h; series mostly up to 28.7 µM
How it was run: as §1

TAB109 = assay: as above; conditions: P. falciparum in erythrocytes, SYBR Green DNA, 72 h; series mostly up to 28.7 µM
How it was run: as §1

HACAT [2] = assay: qHTS assay to identify novel small-molecules to repurpose for Merkel cell carcinoma treatment (AID 1296009); conditions: MCC and control cell lines, CellTiter-Glo viability, 72 h
How it was run: as §3

CRL-7250 = normal cell line; assay: Cytotoxic Profiling of Annotated Libraries Using Quantitative High-Throughput Screening (AID 1296008); conditions: Five cell lines viability, CellTiter-Glo ATP luminescence, 48-72 h; max response: active compounds read low; note: potency is the fitted concentration of half-maximal effect; for max response: % is set by controls: 0 for no effect and ±100 for the full control effect
How it was run: as §2
Note: nearly all actives have a fitted effect of over 60% in size.

CNC(=O)c1cc(Oc2ccc(NC(=O)Nc3ccc(Cl)c(C(F)(F)F)c3)cc2)ccn1
active: Potency (P93_24) 10 µM | Potency (PAD) 2.24 µM | Potency (PC15) 7.08 µM | Potency (PC26) 3.38 µM | Potency (PC49) 8.91 µM | Potency (SC27B) 5.01 µM | Potency (TAB113) 11.2 µM | Potency (TAB165) 5.62 µM | Potency (W2) 15.1 µM | Potency (HEK293) 7.43 µM and 5.8 µM | Potency (KB-3-1) 14.8 µM and 6.51 µM | Potency (NIH3T3) 23.5 µM
inactive: max response (HaCat [1]) -11.7% and -12.9% | Potency (MCC-13) | Potency (MCC-26)

CC(=O)Oc1ccccc1C(=O)Nc1ncc([N+](=O)[O-])s1
inactive: Potency (P93_24) | Potency (P94_40) | Potency (PAD) | Potency (PC15) | Potency (PC26) | Potency (PC49) | Potency (SC27B) | Potency (TAB109) | Potency (TAB113) | Potency (TAB165) | max response (HEK293) -13.9% | outcome (HaCat [1]) | max response (KB-3-1) -5.17% and -18.8% | outcome (NIH3T3) | outcome (HACAT [2]; at 44.8 µM (top of the series)) | outcome (HACAT [2]; at 92 µM (top of the series)) | Potency (MCC-13) | Potency (MCC-26)

N=C(N)c1ccc(OCCCCCOc2ccc(C(=N)N)cc2)cc1
active: Potency (P93_24) 0.631 µM | Potency (P94_40) 1.41 µM | Potency (PAD) 1.41 µM | Potency (PC15) 0.355 µM | Potency (PC26) 0.953 µM | Potency (PC49) 0.708 µM | Potency (SC27B) 1.12 µM | Potency (TAB109) 1.58 µM | Potency (TAB113) 1.41 µM | Potency (TAB165) 0.501 µM | Potency (W2) 0.478 µM

Nc1nc(N)c2nc(CNc3ccc(C(=O)NC(CCC(=O)O)C(=O)O)cc3)cnc2n1 (stereo not given)
active: Potency (CRL-7250) 0.118 µM | Potency (KB-3-1) 33.2 nM | Potency (NIH3T3) 0.0935 µM
inactive: Potency (P93_24) | Potency (P94_40) | Potency (PAD) | Potency (PC15) | Potency (PC26) | Potency (PC49) | Potency (SC27B) | Potency (TAB109) | Potency (TAB113) | Potency (TAB165) | Potency (W2) | max response (HaCat [1]) 4.29% | Potency (MCC-26)

NC(N)=NC(N)=NCCc1ccccc1
inactive: Potency (P93_24) | Potency (P94_40) | Potency (PAD) | Potency (PC15) | Potency (PC26) | Potency (PC49) | Potency (SC27B) | Potency (TAB109) | Potency (TAB113) | Potency (TAB165) | Potency (W2)

Oc1c(Cl)cc(Cl)c2cccnc12
active: Potency (P94_40) 11.2 µM | Potency (TAB165) 10 µM | Potency (NIH3T3) 23.7 µM
inactive: Potency (PC15) | Potency (PC26) | Potency (PC49) | max response (KB-3-1) -16.3% | Potency (MCC-13) | Potency (MCC-26)

Cc1nnc(NS(=O)(=O)c2ccc(N)cc2)s1
inactive: Potency (P93_24) | Potency (P94_40) | Potency (PC15) | Potency (PC26) | Potency (PC49) | Potency (SC27B) | Potency (TAB109) | Potency (TAB113) | Potency (TAB165) | Potency (W2)

CCN1CCCC1CNC(=O)c1cc(S(N)(=O)=O)ccc1OC (stereo not given)
inactive: outcome (CRL-7250) | max response (HaCat [1]) 2.07% | outcome (KB-3-1) | max response (NIH3T3) -4.16% | Potency (MCC-13) | Potency (MCC-26)

CCCc1nc(C)c2c(=O)[nH]c(-c3cc(S(=O)(=O)N4CCN(CC)CC4)ccc3OCC)nn12
inactive: Potency (P94_40) | Potency (PC26) | Potency (TAB109) | Potency (TAB113)
active: Potency (P93_24) 8.91 µM

CCc1c2c(nc3ccc(OC(=O)N4CCC(N5CCCCC5)CC4)cc13)-c1cc3c(c(=O)n1C2)COC(=O)[C@]3(O)CC
inactive: Potency (P93_24) | Potency (P94_40) | Potency (PAD) | Potency (PC15) | Potency (PC26) | Potency (PC49) | Potency (SC27B) | Potency (TAB109) | Potency (TAB113) | Potency (TAB165) | max response (KB-3-1) 43.3%
active: Potency (HEK293) 7.5 µM and 1.05 µM | Potency (HaCat [1]) 23.7 µM and 4.18 µM | Potency (NIH3T3) 14.8 µM
